Data from PubChem BioAssay.
Active and inactive are the calls of the source.

Tests used:
[1] = target: Albumin (Bos taurus) (UniProt P02769); assay: compounds binding labelled BSA control protein – biochemical, small-molecule microarray, Alexa647 label, 635/667 nm fluorescence, artefact control for SMM control protein annotation, profiling panel (AID 1118); settings: BSA-A647 binding, fluorescence 635 nm, higher = more signal;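 also: score merges 667 nm emission intensity and signal-to-noise per printed compound spot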
Chain of Albumin (Bos taurus) (P02769 whole entry, looked up): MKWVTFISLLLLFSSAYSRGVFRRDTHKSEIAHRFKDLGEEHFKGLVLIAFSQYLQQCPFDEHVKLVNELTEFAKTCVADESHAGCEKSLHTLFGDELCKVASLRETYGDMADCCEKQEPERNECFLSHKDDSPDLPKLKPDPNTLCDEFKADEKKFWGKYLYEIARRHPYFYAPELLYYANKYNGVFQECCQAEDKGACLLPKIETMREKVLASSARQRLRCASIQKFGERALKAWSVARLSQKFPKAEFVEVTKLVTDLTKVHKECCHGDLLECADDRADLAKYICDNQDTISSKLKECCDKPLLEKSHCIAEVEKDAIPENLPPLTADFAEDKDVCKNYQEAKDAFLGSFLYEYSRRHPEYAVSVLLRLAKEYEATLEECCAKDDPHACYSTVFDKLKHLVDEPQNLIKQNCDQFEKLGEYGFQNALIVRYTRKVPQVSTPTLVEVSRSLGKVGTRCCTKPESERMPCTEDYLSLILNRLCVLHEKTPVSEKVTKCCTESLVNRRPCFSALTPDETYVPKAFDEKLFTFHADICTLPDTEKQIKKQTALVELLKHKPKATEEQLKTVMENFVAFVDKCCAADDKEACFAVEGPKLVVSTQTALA

[2] = probe aXIP binding to arrayed compounds – biochemical, NeuroSMM set, 635/667 nm fluorescence, primary screen (AID 1119); settings: small-molecule microarray, higher = more signal, called active from +8 up or from −8 down;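 also: probe is the protein aXip251-270 applied at 1 µg/mL to compound-printed slides; binding of probe to printed compounds measured as 667 nm fluorescence plus signal to noise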
[3] = probe aNOTCH3 binding on compound microarray – biochemical, small-molecule microarray, 635/667 nm fluorescence, primary screen (AID 1120); settings: higher = more signal;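 also: probe is a biotin-tagged antibody raised against NOTCH3 rather than NOTCH3 protein; score merges spot fluorescence near 667 nm with spot signal to noise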
[4] = probe aNOTCH2 binding on compound microarray – biochemical, small-molecule microarray, 635/667 nm fluorescence, primary screen (AID 1121); settings: higher = more signal;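 also: score merges feature fluorescence read at 667 nm with its signal to noise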
[5] = target: Carbonic anhydrase 2 (Homo sapiens) (UniProt P00918); assay: compounds binding carbonic anhydrase 2 – biochemical, small-molecule microarray, Alexa647-labelled CAII, profiling panel (AID 1122); settings: CAII-A647 binding fluorescence, higher = more signal
[6] = COS7 lysate on small-molecule microarray, probe aHis, 635 nm (AID 1123); settings: COS7 cell lysate, fluorescence, higher = more signal;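 also: z-score combines 667nm fluorescence intensity with signal-to-noise per printed compound spot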
[7] = probe aLAP1 signal on lysate-treated microarray – cell lysate, small-molecule microarray, COS7 lysate, primary screen (AID 1124); settings: probe aLAP1, fluorescence, higher = more signal;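 also: lysate comes from COS7 cells expressing LAP1 and is applied at 0.3 µg/mL; score merges spot fluorescence near 667 nm with signal-to-noise over triplicate slides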
[8] = tested on: Sam68 (KHDRBS1); assay: compounds binding KHDRBS1 protein – biochemical, small-molecule microarray, 635 nm fluorescence, primary screen (AID 1125); settings: higher = more signal;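 also: score merges 667 nm channel intensity with signal to noise over triplicate slides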
[9] = tested on: Chordin-like protein 2 (CHRDL2); assay: compounds binding chordin-like 2 – biochemical, small-molecule microarray, 635 nm fluorescence, primary screen (AID 1126); settings: fluorescence 635 nm, higher = more signal;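 also: printed compound slides probed with Chrdl2 protein at 4 µg/mL for 1 h at 4 C; score merges 667 nm emission intensity with signal to noise over three replicate slides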
[10] = target: Concanavalin-A (Canavalia ensiformis) (UniProt P02866); assay: compounds binding concanavalin A lectin – biochemical, small-molecule microarray, Alexa647 label, 635 nm, artefact control for SMM control protein annotation, primary screen (AID 1127); settings: ConA-A647 binding fluorescence, higher = more signal;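 also: z combines 667 nm emission intensity with signal-to-noise across three replicate slides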
Chain of Concanavalin-A (Canavalia ensiformis) (P02866 whole entry, looked up): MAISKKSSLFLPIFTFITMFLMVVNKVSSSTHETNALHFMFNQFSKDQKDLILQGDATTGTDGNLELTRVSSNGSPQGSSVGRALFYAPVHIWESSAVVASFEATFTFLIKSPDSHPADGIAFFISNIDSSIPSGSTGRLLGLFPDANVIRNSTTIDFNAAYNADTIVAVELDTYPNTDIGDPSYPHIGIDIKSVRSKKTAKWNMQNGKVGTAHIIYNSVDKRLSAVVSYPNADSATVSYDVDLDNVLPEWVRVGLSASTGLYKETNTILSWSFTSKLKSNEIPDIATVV

[11] = compounds binding Alexa647 anti-His antibody – biochemical, small-molecule microarray, 635 nm fluorescence, artefact control for SMM control protein annotation, primary screen (AID 1128); settings: higher = more signal;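 also: score merges feature fluorescence with signal-to-noise for each printed compound spot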
[12] = tested on: Human papillomavirus type 1a E7 protein (residues 1-88); assay: HPV1a E7 small-molecule binders, primary screen, biochemical, small-molecule microarray, residues 1-88, 635 nm (AID 1129); settings: small-molecule microarray binding, fluorescence 635 nm; higher = more signal
[13] = target: Focal adhesion kinase 1 (Homo sapiens) (UniProt Q05397); assay: PTK2 protein binding on printed compound slides – biochemical, small-molecule microarray, 635/667 nm fluorescence, BSA, DTT, primary screen (AID 1130); settings: 635 nm fluorescence, higher = more signal;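 also: composite of spot emission at 667 nm and signal to noise over triplicate slides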
Chain of Focal adhesion kinase 1 (Homo sapiens) (Q05397 whole entry, looked up): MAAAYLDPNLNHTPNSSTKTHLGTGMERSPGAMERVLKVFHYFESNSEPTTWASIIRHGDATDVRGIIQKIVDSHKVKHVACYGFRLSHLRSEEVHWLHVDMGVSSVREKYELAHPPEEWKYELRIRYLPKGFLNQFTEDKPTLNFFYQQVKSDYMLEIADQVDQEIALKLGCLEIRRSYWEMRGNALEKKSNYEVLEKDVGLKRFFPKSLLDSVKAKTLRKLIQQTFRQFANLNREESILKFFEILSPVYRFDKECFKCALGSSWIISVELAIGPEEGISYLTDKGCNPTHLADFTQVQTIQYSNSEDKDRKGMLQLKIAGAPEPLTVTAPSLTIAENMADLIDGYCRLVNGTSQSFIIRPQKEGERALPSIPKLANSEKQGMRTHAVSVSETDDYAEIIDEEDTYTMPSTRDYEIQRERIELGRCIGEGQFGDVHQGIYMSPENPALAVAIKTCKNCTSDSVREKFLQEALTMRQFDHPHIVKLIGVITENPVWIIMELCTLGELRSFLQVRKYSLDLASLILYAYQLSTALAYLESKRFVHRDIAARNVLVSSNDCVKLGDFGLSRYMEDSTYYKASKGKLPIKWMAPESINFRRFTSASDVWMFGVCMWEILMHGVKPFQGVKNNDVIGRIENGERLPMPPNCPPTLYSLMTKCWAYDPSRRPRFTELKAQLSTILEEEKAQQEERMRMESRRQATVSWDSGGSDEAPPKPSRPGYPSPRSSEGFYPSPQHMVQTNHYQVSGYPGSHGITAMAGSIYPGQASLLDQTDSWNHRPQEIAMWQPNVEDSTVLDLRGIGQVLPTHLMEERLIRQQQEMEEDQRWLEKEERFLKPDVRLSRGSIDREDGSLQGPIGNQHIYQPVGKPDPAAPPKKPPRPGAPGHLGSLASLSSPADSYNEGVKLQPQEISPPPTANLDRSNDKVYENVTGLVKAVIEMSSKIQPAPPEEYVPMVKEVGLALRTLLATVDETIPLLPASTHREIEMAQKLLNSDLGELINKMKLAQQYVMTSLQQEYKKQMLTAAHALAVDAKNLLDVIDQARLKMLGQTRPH

[14] = tested on: Fibrinogen (Alexa647-labelled); assay: Alexa647-fibrinogen binding to printed small molecules – biochemical, small-molecule microarray, 635/667 nm fluorescence, artefact control for SMM control-protein annotation, profiling panel (AID 1131); settings: fibrinogen-A647 binding fluorescence, higher = more signal;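 also: z-score merges 667 nm fluorescence with per-spot signal-to-noise over triplicate slides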
[15] = target: Follistatin (Homo sapiens) (UniProt P19883); assay: FST protein binding to printed compounds – biochemical, small-molecule microarray, 635/667 nm fluorescence, primary screen (AID 1132); settings: 635 nm fluorescence, higher = more signal
Chain of Follistatin (Homo sapiens) (P19883 whole entry, looked up): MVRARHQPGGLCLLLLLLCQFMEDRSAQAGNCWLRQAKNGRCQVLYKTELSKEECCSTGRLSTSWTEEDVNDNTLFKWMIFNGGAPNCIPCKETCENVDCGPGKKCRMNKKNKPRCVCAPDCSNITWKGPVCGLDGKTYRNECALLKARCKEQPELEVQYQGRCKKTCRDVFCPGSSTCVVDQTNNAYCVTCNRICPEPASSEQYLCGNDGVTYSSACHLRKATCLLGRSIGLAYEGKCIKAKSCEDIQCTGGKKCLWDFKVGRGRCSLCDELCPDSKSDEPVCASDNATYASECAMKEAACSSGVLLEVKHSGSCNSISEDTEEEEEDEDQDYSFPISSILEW

[16] = target: Fibroblast growth factor 2 (Homo sapiens) (UniProt P09038); assay: basic fibroblast growth factor binding to printed compounds – biochemical, small-molecule microarray, 635/667 nm fluorescence, primary screen (AID 1133); settings: FGF2, fluorescence 635/667, higher = more signal
Chain of Fibroblast growth factor 2 (Homo sapiens) (P09038 whole entry, looked up): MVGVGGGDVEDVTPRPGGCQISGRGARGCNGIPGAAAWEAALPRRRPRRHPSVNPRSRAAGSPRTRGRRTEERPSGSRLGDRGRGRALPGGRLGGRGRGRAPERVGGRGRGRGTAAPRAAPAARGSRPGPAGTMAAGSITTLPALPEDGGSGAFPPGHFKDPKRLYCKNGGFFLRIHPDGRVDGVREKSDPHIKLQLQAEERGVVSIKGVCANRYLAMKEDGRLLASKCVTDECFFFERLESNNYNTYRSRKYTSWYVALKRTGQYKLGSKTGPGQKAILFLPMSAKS

[17] = JC-1 mitochondrial potential readout, lung cancer cells – cell-based, A549, JC-1 fluorescence, basal, 24 h, 100 nL, profiling panel (AID 1138); settings: higher = more signal;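 also: A549 lung adenocarcinoma cells under basal conditions with no added stimulus; test concentration not given here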
[18] = tested on: Lefty1; assay: Lefty1 protein binding to printed compounds – biochemical, small-molecule microarray, 635/667 nm fluorescence, primary screen (AID 1139); settings: fluorescence 635/667, higher = more signal
[19] = tested on: wheat germ agglutinin (Triticum aestivum), Alexa647-labelled; assay: Alexa647-WGA lectin binding to printed small molecules – biochemical, small-molecule microarray, 635/667 nm fluorescence, artefact control for SMM control-protein annotation, profiling panel (AID 1140); settings: WGA-A647 binding, 635 nm fluorescence, higher = more signal;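 also: score merges 667 nm feature emission with signal to noise over triplicate slides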
[20] = target: Luciferin 4-monooxygenase (Photinus pyralis) (UniProt P08659); assay: inhibition of purified Photinus pyralis luciferase – biochemical, luminescence, purified enzyme, 2006 set, primary screen (AID 1141); settings: purified firefly luciferase, SteadyGlo luminescence, 30 min; higher = more signal, called active from +8 up or from −8 down;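 also: cell-free assay with purified firefly luciferase at 100 ng per well in PBS; test concentration not given here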
Chain of Luciferin 4-monooxygenase (Photinus pyralis) (P08659 whole entry, looked up): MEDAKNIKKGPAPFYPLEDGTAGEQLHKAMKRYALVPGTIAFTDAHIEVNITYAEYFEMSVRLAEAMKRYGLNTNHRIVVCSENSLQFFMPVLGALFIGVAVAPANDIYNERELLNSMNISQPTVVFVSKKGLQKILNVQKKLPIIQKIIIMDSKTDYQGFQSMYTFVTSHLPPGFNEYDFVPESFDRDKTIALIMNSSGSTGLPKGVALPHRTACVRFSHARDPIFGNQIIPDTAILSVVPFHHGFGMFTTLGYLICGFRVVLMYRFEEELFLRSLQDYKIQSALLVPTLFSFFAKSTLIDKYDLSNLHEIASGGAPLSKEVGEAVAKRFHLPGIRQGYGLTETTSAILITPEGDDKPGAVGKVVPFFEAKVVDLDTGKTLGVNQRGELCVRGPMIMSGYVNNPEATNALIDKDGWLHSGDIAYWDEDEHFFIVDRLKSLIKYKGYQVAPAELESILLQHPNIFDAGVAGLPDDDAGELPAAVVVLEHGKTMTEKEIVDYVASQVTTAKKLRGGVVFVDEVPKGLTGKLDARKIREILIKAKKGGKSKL

Q: Which results are given for COc1ccc(/C=C/C(=O)c2cccc(OCC(=O)OC(C)(C)C)c2)cc1?
A: composite z-score [1]: 0.396; composite Z-score [2]: -0.0202 (inactive); composite z-score [3]: -0.176; composite z-score [4]: -0.133; composite z-score [5]: -0.0082; composite z-score [6]: 0.872; composite z-score [7]: 0.651; composite z-score [8]: 1.02; composite z-score [9]: -0.55; composite z-score [10]: 0.4; composite z-score [11]: 0.0179; composite z-score [12]: 0.67; composite z-score [13]: 0.168; composite z-score [14]: 0.158; composite z-score [15]: -0.708; composite z-score [16]: -0.453; z-score [17]: 1.57; composite z-score [18]: -0.51; composite z-score [19]: 0.248; z-score [20]: -2.64 (inactive)

Q: For CC(C)C(CO)N1C(=O)[C@@H]2C3C(=O)OCCC/C=C\[C@H]3OC23C=CCN(C(C)C)C(=O)[C@@H]13 (stereo not given in full), which composite z-score [1] is on record?
A: Its composite z-score is -1.36.

Q: What about the composite Z-score [2] of the same compound?
A: The composite Z-score was 1.77 (inactive).

Q: And the composite z-score [3]?
A: The composite z-score was -0.214.

Q: And the composite z-score [4]?
A: The composite z-score was -0.168.

Q: And the composite z-score [5]?
A: The composite z-score was 0.865.

Q: And the composite z-score [6]?
A: The composite z-score was 1.37.

Q: And the composite z-score [7]?
A: The composite z-score was 1.95.

Q: And the composite z-score [8]?
A: Its composite z-score is 0.879.

Q: And the composite z-score [9]?
A: Its composite z-score is -1.5.

Q: And the composite z-score [10]?
A: The composite z-score was -0.341.

Q: And the composite z-score [11]?
A: The composite z-score was -1.74.

Q: And the composite z-score [12]?
A: Its composite z-score is -0.809.

Q: What about the composite z-score [13] of the same compound?
A: Its composite z-score is 0.0086.

Q: And the composite z-score [14]?
A: Its composite z-score is -0.935.

Q: What about the composite z-score [15] of the same compound?
A: The composite z-score was -1.05.

Q: What about the composite z-score [16] of the same compound?
A: Its composite z-score is -0.993.

Q: What about the z-score [17] of the same compound?
A: The z-score was 0.743.

Q: What about the composite z-score [18] of the same compound?
A: Its composite z-score is -0.278.

Q: What about the composite z-score [19] of the same compound?
A: The composite z-score was -1.14.

Q: And the z-score [20]?
A: The z-score was -0.774 (inactive).

Q: Which composite z-score [1] does the source give for O=C1O[C@H](c2ccccc2)[C@H](c2ccccc2)N2[C@H]1[C@@H](C(=O)NC[C@H](O)c1ccccc1)[C@]1(C(=O)Nc3ccc(C#CC4(O)CCCCCC4)cc31)[C@H]2c1ccc(O)cc1 here?
A: The composite z-score was 0.647.

Q: What about the composite Z-score [2] of the same compound?
A: The composite Z-score was 0.601 (inactive).

Q: And the composite z-score [3]?
A: Its composite z-score is 0.246.

Q: What about the composite z-score [4] of the same compound?
A: Its composite z-score is -0.0404.

Q: What about the composite z-score [5] of the same compound?
A: The composite z-score was 0.359.

Q: And the composite z-score [6]?
A: Its composite z-score is 0.892.

Q: And the composite z-score [7]?
A: Its composite z-score is 1.07.

Q: And the composite z-score [8]?
A: Its composite z-score is 1.33.

Q: And the composite z-score [9]?
A: The composite z-score was 0.233.

Q: And the composite z-score [10]?
A: Its composite z-score is 1.12.

Q: And the composite z-score [11]?
A: Its composite z-score is 1.23.

Q: And the composite z-score [12]?
A: The composite z-score was 0.843.

Q: And the composite z-score [13]?
A: Its composite z-score is 0.333.

Q: And the composite z-score [14]?
A: Its composite z-score is 0.574.

Q: And the composite z-score [15]?
A: The composite z-score was 1.31.

Q: And the composite z-score [16]?
A: Its composite z-score is 1.01.

Q: What about the z-score [17] of the same compound?
A: Its z-score is -0.105.

Q: What about the composite z-score [18] of the same compound?
A: The composite z-score was 0.873.

Q: And the composite z-score [19]?
A: Its composite z-score is 0.588.

Q: And the z-score [20]?
A: The z-score was -1.56 (inactive).

Q: Which results are given for C=CC[C@@]1(C(=O)NCc2ccccc2)N=C(c2ccc(OCCCO)cc2)O[C@@H]1c1ccccc1?
A: composite z-score [1]: 0.864; composite Z-score [2]: 0.118 (inactive); composite z-score [3]: 0.0762; composite z-score [4]: -0.061; composite z-score [5]: 0.493; composite z-score [6]: 2.56; composite z-score [7]: 0.268; composite z-score [8]: 0.966; composite z-score [9]: -0.353; composite z-score [10]: 0.454; composite z-score [11]: 1.11; composite z-score [12]: 1.16; composite z-score [13]: 0.997; composite z-score [14]: -0.017; composite z-score [15]: -0.646; composite z-score [16]: -1.1; z-score [17]: 0.215; composite z-score [18]: -0.865; composite z-score [19]: 0.539; z-score [20]: -1.05 (inactive)

Q: Which composite z-score [1] does the source give for COc1ccc(C#Cc2ccc3c(c2)[C@]2(C(=O)N3)[C@H](c3ccc(O)cc3)N3[C@H](c4ccccc4)[C@H](c4ccccc4)OC(=O)[C@H]3[C@@H]2C(N)=O)cc1 here?
A: Its composite z-score is -0.524.

Q: And the composite Z-score [2]?
A: Its composite Z-score is 1.08 (inactive).

Q: What about the composite z-score [3] of the same compound?
A: Its composite z-score is -0.299.

Q: And the composite z-score [4]?
A: The composite z-score was -0.147.

Q: What about the composite z-score [5] of the same compound?
A: The composite z-score was 0.662.

Q: What about the composite z-score [6] of the same compound?
A: The composite z-score was 1.25.

Q: And the composite z-score [7]?
A: Its composite z-score is 0.0742.

Q: And the composite z-score [8]?
A: The composite z-score was 0.278.

Q: And the composite z-score [9]?
A: The composite z-score was -1.54.

Q: What about the composite z-score [10] of the same compound?
A: The composite z-score was -0.211.

Q: And the composite z-score [11]?
A: The composite z-score was 2.17.

Q: What about the composite z-score [12] of the same compound?
A: The composite z-score was -0.0669.

Q: And the composite z-score [13]?
A: The composite z-score was 0.627.

Q: What about the composite z-score [14] of the same compound?
A: The composite z-score was -0.063.

Q: And the composite z-score [15]?
A: Its composite z-score is -0.482.

Q: What about the composite z-score [16] of the same compound?
A: The composite z-score was -0.617.

Q: And the z-score [17]?
A: Its z-score is -1.59.

Q: And the composite z-score [18]?
A: Its composite z-score is -0.9.

Q: And the composite z-score [19]?
A: Its composite z-score is -0.0907.

Q: And the z-score [20]?
A: The z-score was -1.44 (inactive).

Q: For COCCOC(=O)N1C(=O)[C@@]2(c3cc(C#CCCO)ccc31)[C@H](c1ccccc1OCCO)N1[C@H](c3ccccc3)[C@H](c3ccccc3)OC(=O)[C@H]1[C@@H]2C(=O)NC[C@H](O)c1ccccc1, which composite z-score [1] is on record?
A: Its composite z-score is 0.25.

Q: What about the composite Z-score [2] of the same compound?
A: Its composite Z-score is 0.0022 (inactive).

Q: And the composite z-score [3]?
A: Its composite z-score is -0.0197.

Q: And the composite z-score [4]?
A: Its composite z-score is -0.0753.

Q: What about the composite z-score [5] of the same compound?
A: The composite z-score was 0.204.

Q: And the composite z-score [6]?
A: Its composite z-score is 2.15.

Q: What about the composite z-score [7] of the same compound?
A: The composite z-score was 0.35.

Q: What about the composite z-score [8] of the same compound?
A: Its composite z-score is 1.31.

Q: And the composite z-score [9]?
A: Its composite z-score is 0.524.

Q: And the composite z-score [10]?
A: Its composite z-score is 0.859.

Q: What about the composite z-score [11] of the same compound?
A: The composite z-score was 2.02.

Q: What about the composite z-score [12] of the same compound?
A: Its composite z-score is 0.907.

Q: And the composite z-score [13]?
A: The composite z-score was 1.07.

Q: And the composite z-score [14]?
A: Its composite z-score is 0.756.

Q: And the composite z-score [15]?
A: Its composite z-score is 1.5.

Q: What about the composite z-score [16] of the same compound?
A: The composite z-score was 1.7.

Q: And the z-score [17]?
A: Its z-score is 0.891.

Q: And the composite z-score [18]?
A: The composite z-score was 1.61.

Q: What about the composite z-score [19] of the same compound?
A: Its composite z-score is 1.01.

Q: And the z-score [20]?
A: The z-score was -1.74 (inactive).
